Screens (PubChem BioAssay)
The entries come from a sample that favours hits as a whole.
Tgondii IFNg = inhibitors of Toxoplasma gondii growth with IFN-gamma. Toxoplasma gondii growth in IFN-gamma-treated host cells; hits give low values. activity change, negative = inhibition, % (test concentration not listed). 69,000 compounds, 3.8% hits. AID 1259416; in the data active = activity change below about -70%, passing the limit was not always enough;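 also: host cells are HeLa cells infected with Toxoplasma gondii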
A number is an active result; – = inactive; ! = not confirmed by another sample.

SMILES | Tgondii IFNg
CN(CCn1cccn1)c1nc(-c2cccnc2)nc2c1cnn2C | –
C=CCN1CCN(C(=O)[C@H]2CCCO2)Cc2ccc(C)nc21 | –
CC(C)Cn1cncc1CN1CCCN(Cc2ccc(F)cc2)C(C(C)C)C1 (configuration not stated) | –
Cc1nnc(-c2cccc(-c3c(C)cccc3C)c2)o1 | –
CCOc1ccc(NC(=O)Nc2ccc(-c3nc(-c4cccc(Br)c4)co3)cc2)cc1 | –
CN(Cc1cccc2ncccc12)C(=O)c1cccc(C2CCNC2)c1 (configuration not stated) | –
COc1ccc(NC(=O)c2nnn(Cc3nc(-c4ccccc4)oc3C)c2C)cc1Cl | –
O=C(O)CC1CC2(CCN(C(=O)Cc3cccnc3)CC2)Oc2ccccc21 (configuration not stated) | –
Cc1cc2cc(NC(=O)c3ccc(-n4cnnc4)cc3)cc(Cl)c2o1 | –
COc1ncccc1C(=O)N1CC[C@H]2C[C@H](c3n[nH]c(C)n3)O[C@H]2C1 | –
Cc1cccc(C)c1NC(=O)CN1CCC2(CC1)N=C(c1cccc(F)c1)C(=O)N2 | –
Cc1nn(C(C)CNC(=O)CN=C2NS(=O)(=O)c3ccccc32)c(C)c1C (configuration not stated) | –
CCOC(=O)N1CCC2(CC1)N=C(c1ccccc1O)CC(c1cc(Cl)ccc1O)N2 (configuration not stated) | –
CCN1C(=O)N(Cc2cccc(OC)c2)C(=O)C12CCN(Cc1nc3ccccc3nc1C)CC2 | –
COc1cc(CNC(=O)Cn2ncc3c(N4CCCCC4)ncnc32)cc(OC)c1 | –
CCN(CC)S(=O)(=O)c1ccc2c(c1)cc(C(=O)NCC1CCN(Cc3ccc(C)cc3)C1)n2C (configuration not stated) | -95.8
Cc1ccc(S(=O)(=O)Nc2ccc3c(c2)C(=O)N([C@@H](C)CO)C[C@@H](C)[C@H](CN(C)S(=O)(=O)c2cccs2)OCCCC[C@@H](C)O3)cc1 | -103.2
CCCCOc1ccc(C(=O)NCCc2csc(-c3ccc(Cl)cc3)n2)cc1 | –
COCCOC(=O)C1=C(C)NC(C)=C(C(=O)OC(C)C)C1c1cccc([N+](=O)[O-])c1 (configuration not stated) | –
C[C@H](CO)N1C[C@H](C)[C@H](CN(C)C(=O)Nc2ccc3c(c2)OCO3)OCCCC[C@H](C)Oc2ccc(NS(=O)(=O)c3ccc(F)cc3)cc2C1=O | –
Cc1ccc(CN2CC[C@@H]3[C@H]2CCN3S(=O)(=O)C2CC2)cc1 | –
Cc1ccc(NC(=O)c2ccc(CN3CCN(C)CC3)cc2)cc1Nc1nccc(-c2cccnc2)n1 | –
NCC1Cc2cccc(-c3cc4c(cc3C(N)=O)OCO4)c2O1 (configuration not stated) | –
Cc1nccn1-c1ccccc1CNC1CCC2(CCNCC2)CC1 | –
Cc1ccc2[nH]cc(CCN3CC(C(=O)NCCc4ccc(F)cc4)CC3=O)c2c1 (configuration not stated) | –
SMILES | Tgondii IFNg
CC(C)CN1C(=O)CCc2cc(NS(=O)(=O)c3ccc(Cl)cc3)ccc21 | -80
O=C(Cn1c(=O)cc(-c2nc(C3CC3)no2)c2ccccc21)Nc1ccc(F)cc1 | –
Cc1ccc2cc(CN(C(=O)NCc3ccccc3)C3CCCCC3)c(=O)[nH]c2c1C | –
Cc1ccc(Cl)cc1NC(=O)C(=O)NCCc1csc(-c2cccc(F)c2)n1 | –
CCCCOc1ccc(C(=O)NCCc2csc(-c3ccc(OC)cc3)n2)cc1 | -110
CO[C@@H]1CCN(c2nnc(C)s2)C[C@@H]1Cc1cccc(C)c1 | –
CCOCC1CN(C(=O)c2cscn2)Cc2cn(C)nc21 (configuration not stated) | –
O=C(COc1ccc(F)cc1)N1CCC2(CC1)Nc1ccc(Cl)cc1-n1cccc12 | -115
COc1ccc(-c2nc(Nc3ccc(CN4CCCCC4)cc3)c3ccccc3n2)cc1 | –
COc1ccc(CNC(=O)c2cc3cc(S(=O)(=O)N(C)C)ccc3n2Cc2ccncc2)cc1 | –
c1ccc(Oc2nc(NCc3ccco3)nc(NCc3ccco3)n2)cc1 | –
CO[C@@H]1CN(C)C(=O)c2ccc(NC(=O)c3ccc4c(c3)OCO4)cc2OC[C@@H](C)N(Cc2ccc3c(c2)OCO3)C[C@H]1C | -80
COc1ccc(CNC(=O)c2nc(Nc3ccccc3)c3ccccc3n2)cc1OC | –
CS(=O)(=O)c1ccc(-c2cnn3cccnc23)cc1 | –
C=CCn1cc(CN2CCCC(c3nc(C(C)C)no3)C2)c(C)n1 (configuration not stated) | –
CCc1csc(-c2ccc(N3CCN(C(=O)C4CCN(C(C)=O)CC4)CC3)nc2)n1 | –
Cc1c(NC(=O)c2cc3nc(-c4ccccc4)cc(C)n3n2)c(=O)n(-c2ccccc2)n1C | -86
COc1cccc(NC(=O)Nc2ccc(-c3nc(-c4ccc(C)cc4C)co3)cc2)c1 | –
O=C1CCCN1CC1CN(C(=O)c2ccccn2)Cc2nccn2C1 (configuration not stated) | -98.4
Cc1nc(C(=O)Nc2ccccc2Cl)cc2c1[nH]c1ccccc12 | -81.2
CSc1sc(C(=O)Sc2ccc(Cl)cc2)cc1S(=O)(=O)C(C)C | -79
CCOC(=O)[C@H](CCc1ccccc1)N[C@@H](C)C(=O)N1C(=O)N(C)C[C@@H]1C(=O)O | –
COCCN1C[C@@H]2CCN(C(=O)c3cc(C)on3)CC[C@H]2S1(=O)=O | –
CC1=CC[C@@H]2CN(c3cc(N4CCN(C)CC4)nc(N)n3)C[C@@H]2C1 | –
O=C1NCC2(CCCN(C(=O)c3ccccc3N3CCOCC3)CC2)O1 (configuration not stated) | –
SMILES | Tgondii IFNg
COc1cccc(-n2c(=O)c(C(=O)NCc3ccc(F)cc3)c(O)c3cccnc32)c1 | –
CCCCC(NC(=O)C1CCC(O)CC1)c1cccnc1 (configuration not stated) | –
CCCCc1ccc2nc(NC(=O)OC)[nH]c2c1 | –
Cc1cnc2n1CCN(C)C21CCN(S(C)(=O)=O)CC1 | –
CCN1c2cc(C)ccc2-n2cccc2C12CCN(C(=O)Nc1cccc(Cl)c1C)CC2 | –
NC(=O)c1ccccc1O | –
COc1ccccc1-c1nc(Cn2nnc(C(=O)Nc3ccc(C)cc3C)c2C)c(C)o1 | –
Cn1c(=O)c2c(nc(SCC(=O)Nc3nc(-c4cccs4)cs3)n2C)n(C)c1=O | -103
Cc1cc(C(C)(C)CC(C)(C)C)ccc1OCCOCC[N+](C)(C)Cc1ccccc1 | -85
Cn1c(SCc2ccc3nc(C(F)(F)F)ccc3c2)nnc1C(F)(F)F | –
CCc1nc(C)cc(-c2cccc3cccnc23)n1 | –
Cc1nonc1NC(=O)CN1CCCC(N2CCCC2)C1 (configuration not stated) | –
CCCCS(=O)(=O)N1CCC2C1CCC(=O)N2c1cnn(C)c1 (configuration not stated) | –
